Most compounds without a hit are left out; they make up all but 1.2% or so of the library.
SKN-1 inh: blocks SKN-1 activity in C. elegans | C. elegans VP596 Pgst-4::GFP/RFP ratio, acrylamide-induced, 24 h | inhibition, % at 21.8 µM | 0.49% of 360,000 active | AID 624304;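 active means interference check ratio from 0.5 to 1.5 plus GFP to RFP signal ratio inhibition reaching or exceeding a fixed threshold, cut at about 30% in these data, passing the limit was not always enough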
VLA-4 inh: inhibition in a human VLA-4 binding assay; P13612; VLA-4 expressing cells, ligand binding flow cytometry; inhibition, % (about 7 µM as worked out from the volumes in the protocol); 0.2% of 330,000 active; AID 2557; in the data active means inhibition above about 50%
ABCB6 inh MLPCN: human ABCB6 transporter inhibition | Q9NP58 | 0.19% of 360,000 active | fluorescence ratio to DMSO, % at 10 µM | K562-ABCB6 porphyrin accumulation, flow cytometry, 1 h; stronger effect = lower value;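 active means fluorescence ratio to DMSO below 75%, the collection mean minus 3 SD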;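 further: signal is porphyrin accumulated inside mitochondria; 100% equals median channel fluorescence of DMSO control wells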
Platelet DG rel: modulates dense granule release in human platelets; human platelet-rich plasma, SFLLRN dense granule ATP release, luminescence; inhibition, %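 (compounds screened at 7.5 µM in platelet-rich plasma)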; 0.22% of 300,000 active;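 active means mean replicate score, as percent of positive control, at or above 50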
Yeast superoxide: yeast age-related superoxide inhibition as caloric restriction mimetic; AID 2690; S. cerevisiae aged cells, superoxide DHE fluorescence; stronger effect = lower value; 0.18% of 330,000 active; superoxide response (% of plate mean), % at 10 µM;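 active means superoxide response under a set limit, about three screen SD below normal, cut at about 65% in these data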;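 further: yeast aged for seven days with compound at 30 °C before DHE staining; 100% = average MFI of all compound-treated wells on the plate with controls excluded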
ABCB6 inh CP1: inhibitors of human ABC transporter ABCB6. shares compounds with ABCB6 inh MLPCN. K562-ABCB6 porphyrin accumulation, flow cytometry, 1 h; stronger effect = lower value. ratio response (% of DMSO), % at 10 µM. 700 tested, under 10 active;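 active means repeat-averaged ratio response below 75% of DMSO, the collection mean minus 3 SD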;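 further: median porphyrin fluorescence at 575 nm with 488 nm excitation from mitochondria; lower ratio means less porphyrin signal so ABCB6 inhibition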
* hit, by the source's call; · = no result given.

SMILES	SKN-1 inh	VLA-4 inh	ABCB6 inh MLPCN	Platelet DG rel	Yeast superoxide	ABCB6 inh CP1
CCCC(C)(C)C(=O)N1CCC1(C)C(=O)NS(=O)(=O)c1ccc(Br)cc1 (stereo unspecified)	-0.8	·	95.0	·	·	·
COc1ccccc1OCc1nnc(SCC(=O)c2cc(Cl)ccc2OC)o1	10.6	28.2	68.0*	-0.2	126.8	98.0
CC(=O)Nc1cc(-c2ccc(C(=O)N3CCOCC3)cc2)cn2c(-c3ccc(S(C)(=O)=O)cc3)cnc12	13.4	·	98.0	·	·	·
CCOc1ccccc1C1CC(=O)Nc2cc(OC)c(OC)cc21 (stereo unspecified)	2.1	9.0	96.0	5.1	97.7	·
COc1ccccc1NC(=O)Cn1cnc2sc(C(=O)Nc3cc(OC)c(OC)c(OC)c3)c(C)c2c1=O	17.8	11.6	93.0	9.6	83.8	·
CC1(C(=O)Nc2cccc(Oc3ccccc3)c2)CCN1Cc1cccc2c1OCO2 (stereo unspecified)	18.3	·	99.0	·	·	·
O=C1C=C(c2ccc(OC(F)(F)F)cc2)C[C@@H](c2ccc(Cl)cc2)C1	13.5	0.0	74.0*	·	94.6	98.0
O=C(Nc1ccccc1)c1cc(C2CCCCN2C(=O)c2ccc3c(c2)CCO3)on1 (stereo unspecified)	9.1	·	96.0	·	·	·
CCCCOCCCNC(=O)C[C@@H]1C[C@@]2(C(=O)OCC)CCCC=C2N(Cc2ccco2)C1=O	-3.7	·	97.0	·	·	·
O=C(CSc1nnc(-c2cccnc2)o1)Nc1cccc(Cl)c1	10.8	-0.5	92.0	-0.6	91.3	·
CC(=O)Nc1cccc(NC(=O)c2sc3ncn(CC(=O)N4CCCCC4)c(=O)c3c2C)c1	-9.5	·	101.0	·	·	99.0
COc1ccc(OC)c(NC(=O)C2(C)CCN2Cc2cccc(OC)c2OC)c1 (stereo unspecified)	13.0	·	71.0*	·	·	104.0
CCCc1ccc(OCCNC(C)=O)cc1	8.5	-2.0	68.0*	4.6	89.6	102.0
CNc1ncnc2c1ncn2[C@H]1CN(Cc2ccc(F)cc2)C[C@@H](CO)O1	-10.6	·	89.0	·	·	·
COC(=O)[C@@]12C[C@@H](CC(=O)NCc3ccc(C)o3)C(=O)N(Cc3cccc4ccccc34)C1=CCC(C)(C)C2	-7.8	·	·	·	·	·
COc1ccc(N2CCN(C(=O)C(=O)c3cc(OC)c4ccccc4c3)CC2)cc1	7.6	·	·	·	·	·
O=C(CN1CCCCCC1)Nc1ccccc1F	-4.0	11.6	94.0	0.2	94.1	·
Cc1cnc(NC(=O)c2sc(Nc3ccccc3)nc2N)o1	4.2	-7.9	19.0*	-11.5	114.0	98.0
COc1ccccc1CCNC(=O)c1c(N)[nH]c(C(=O)c2ccccc2)c1-c1ccc(Br)cc1	17.5	·	124.0	·	·	·
NC(=O)C(c1ccc(Cl)cc1)c1ccc(Sc2ccccc2)nn1 (stereo unspecified)	5.3	-15.6	73.0*	16.2	90.5	97.0
COc1cc2[nH]c(=S)nc(NC3CCCCCC3)c2cc1OC	13.5	0.4	73.0*	3.4	97.3	99.0
CN1CCCC(C)(C(=O)Nc2ccc(-n3cccc3)cc2)C1 (stereo unspecified)	6.7	·	98.0	·	·	·
O=C(CN1C(=O)c2cccc3cccc1c23)N1CCN(c2ccc(F)cc2)CC1	-2.5	-0.3	60.0*	4.0	104.2	104.0
CN1CCN(C(=O)c2ccccc2N(Cc2ccccc2)S(=O)(=O)c2ccccc2)CC1	-27.0	-0.8	83.0	0.4	119.0	·
Cn1c(SCC(=O)N2CCOCC2)nnc1-c1ccc(Cl)cc1Cl	-18.8	6.3	73.0*	-3.0	87.9	103.0
SMILES	SKN-1 inh	VLA-4 inh	ABCB6 inh MLPCN	Platelet DG rel	Yeast superoxide	ABCB6 inh CP1
COc1ccc(CCNC(=O)C2CCCN(C(=O)c3ccc(Cl)cc3)C2)cc1 (stereo unspecified)	10.9	5.8	73.0*	-1.0	101.5	102.0
Fc1ccccc1OCCCN1CCOCC1	18.2	8.4	74.0*	5.7	92.2	99.0
Cn1cc(Cl)c(C(=O)N/N=C/c2ccc(OS(=O)(=O)c3ccccc3)cc2)n1	8.8	4.0	97.0	-1.8	81.0	·
COc1cc(C2=NOC(C(=O)N3CCCc4ccccc43)C2)cc(OC)c1OC (stereo unspecified)	-16.2	2.4	64.0*	0.5	86.9	100.0
C1=C(c2sc3ccccc3c2-c2ccc(OCCN3CCOCC3)cc2)CCCC1	7.9	17.8	94.0	·	92.4	·
NC(Cc1ccccc1)c1csc(Nc2nccc(C(F)(F)F)n2)n1 (stereo unspecified)	2.0	·	91.0	·	·	·
CC(Sc1nc2ccccc2c(=O)n1C)C(=O)N(C)C1CCCCC1 (stereo unspecified)	21.3	-2.6	74.0*	-0.8	77.6	100.0
CCCNC(=O)Cn1cnc2sc(C(=O)Nc3cc(OC)c(OC)c(OC)c3)c(C)c2c1=O	-23.4	3.9	101.0	1.2	108.5	97.0
O=c1[nH]cnc2c1sc(=S)n2-c1ccccc1	4.1	32.2	65.0*	3.1	96.6	100.0
Cc1ccc(Cn2nnc(C(=O)Nc3cc(C)ccc3C)c2N)cc1	-3.2	2.1	85.0	-16.0	114.4	·
O=C(Oc1ccc(-c2nnco2)cc1)c1cc(S(=O)(=O)N2CCOCC2)ccc1F	13.8	·	109.0	·	·	·
Cc1ccc(NC(=O)C2(C)CCN2C(=O)CC(c2ccccc2)c2ccccc2)cc1 (stereo unspecified)	-2.7	·	102.0	·	·	·
COc1ccc2c(C)cc(SCC(=O)NC3CCCC3)nc2c1	10.9	-9.8	92.0	·	97.4	·
CCCCc1cc(=O)oc2cc(OCC(=O)N3CCOCC3)ccc12	-3.0	15.1	90.0	4.9	100.7	·
OCC1OC(n2cnc3c(SCc4ccccc4)nc(F)nc32)C(O)C1O (stereo unspecified)	1.0	·	98.0	·	·	·
COc1ccc(NC(=O)c2ccccc2NC(=O)CSc2ccc(C)cc2)cc1	14.8	-11.7	58.0*	-4.1	97.8	101.0
COc1ccc(N)cc1NC(=O)CN1CCCC1	4.4	12.4	99.0	0.5	97.7	·
CN1CCCC(C)(C(=O)Nc2cccc(Oc3ccccc3)c2)C1 (stereo unspecified)	18.3	·	103.0	·	·	·
Cc1nc2c(F)c(F)c(C(F)(F)F)c(F)c2[nH]1	25.6	2.2	69.0*	0.8	83.6	101.0
CCc1ccc(CCC(=O)Nc2sc(C)c(C)c2C(=O)OC)o1	16.3	7.4	69.0*	-0.5	101.5	97.0
COc1ccc(-c2nnc(-c3cc4c(ccc5ccccc54)oc3=O)o2)cc1	10.2	-6.2	95.0	-1.5	99.0	·
COc1cc(-c2cc3nc(NCCc4ccc(S(N)(=O)=O)cc4)ccn3n2)cc(OC)c1OC	11.4	·	60.0*	·	·	100.0
